Inconclusive results are not listed. The source made the active and inactive calls. Unless noted, calls come from the whole dose curve; as a rule, active = well fitted curve in the direction sought with a large enough effect in the repeat runs; inconclusive = weak or mixed curves; inactive = no such curve, though single readings can be large; an effect the other way counts as inactive or inconclusive.

From PubChem BioAssay (Tox21) come the findings set out here.

The target in assay [1] is Acetylcholinesterase (Homo sapiens) (UniProt P22303). Kind of assay: Acetylcholinesterase (AChE) small molecule antagonists: enzyme-based qHTS assay (AID 1347397; calls by dose curve; note: nearly all actives have a fitted effect of over 55% in size). Conditions: Potency: AChE enzyme activity inhibition. A digest of the protocol: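 Human recombinant acetylcholinesterase; substrate acetylthiocholine; thiocholine quantified with DTNB (colorimetric). Compound preincubation 30 min RT; reaction 10 min RT.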

Assay [2] shares this target. Description: Acetylcholinesterase (AChE) small molecule antagonists: fluorescence cell-based qHTS assay (AID 1347398; calls by dose curve; note: nearly all actives have a fitted effect of over 50% in size; note: potency is the fitted concentration of half-maximal effect). Conditions: Potency: AChE activity. In a few lines: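 Thiocholine generated from acetylthiocholine by SH-SY5Y cell AChE is detected with Thiolite Green (Ex/Em 490/520 nm) after 40 min at room temperature, following 30 min compound pretreatment at 37 C.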
In general terms: Quantitative high-throughput screening tests each substance at several concentrations.

Assay [3] shares this target. Kind of assay: Acetylcholinesterase (AChE) small molecule antagonists: enzyme-based qHTS assay with human liver microsomes (AID 1347399; calls by dose curve; note: nearly all actives have a fitted effect of over 60% in size; note: potency is the fitted concentration of half-maximal effect). Conditions: Potency: qHTS inhibition. In a few lines:
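Recombinant human AChE (50 mU/mL in the enzyme mix) and human liver microsomes (0.25 mg/mL final) were preincubated with compound and NADPH (0.25 mg/mL final) for 30 min at 37 C. Acetylthiocholine/DTNB was then added; thiocholine was read colorimetrically after 10 min at room temperature.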

The target of assay [4] is Cytochrome P450 2D6 (Homo sapiens) (UniProt P10635). Kind of assay: Cytochrome P450 Family 2 Subfamily D Member 6 (CYP2D6) small molecule antagonists: luciferase reporter qHTS assay (AID 1671196). Note: nearly all actives have a fitted effect of over 50% in size. Note: potency is the fitted concentration of half-maximal effect. A digest of the protocol: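 Luminescence (RLU), read 20 min after detection reagent, indicated CYP2D6 conversion of proluciferin to luciferin during a 1 h NADPH-dependent reaction at room temperature.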
On the technique in general: In a reporter assay the amount or activity of a reporter protein is the signal.

The target of assay [5] is Cytochrome P450 2C9 (Homo sapiens) (UniProt P11712). Description: Cytochrome P450 Family 2 Subfamily C Member 9 (CYP2C9) small molecule antagonists: luciferase reporter qHTS assay (AID 1671198). Note: nearly all actives have a fitted effect of over 50% in size. Note: potency is the fitted concentration of half-maximal effect. A digest of the protocol:
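CYP2C9 activity was measured with a P450-Glo proluciferin substrate. Enzyme–substrate mix was held with compound for 10 min at room temperature, then NADPH regeneration solution was added for 1 h at 37C. Luciferin product was read as luminescence.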

Assay [6] has as its target Cytochrome P450 1A2 (Homo sapiens) (UniProt P05177). Kind of assay: Cytochrome P450 Family 1 Subfamily A Member 2 (CYP1A2) small molecule antagonists: luciferase reporter qHTS assay (AID 1671199). Note: nearly all actives have a fitted effect of over 50% in size. Note: potency is the fitted concentration of half-maximal effect. In a few lines:
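CYP1A2 turnover of a luminogenic substrate was quantified after 1 h with NADPH regeneration at room temperature. Furafylline served as positive control.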

The target in assay [7] is Cytochrome P450 3A4 (Homo sapiens) (UniProt P08684). Kind of assay: Cytochrome P450 Family 3 Subfamily A Member 4 (CYP3A4) small molecule antagonists: luciferase reporter qHTS assay (AID 1671201). Note: nearly all actives have a fitted effect of over 50% in size. Note: potency is the fitted concentration of half-maximal effect. A digest of the protocol: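 CYP3A4 activity was followed with a P450-Glo proluciferin substrate. Test compounds in DMSO were preincubated 10 min; NADPH regeneration then ran 1 h, and light output was read 20 min after detection reagent.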

Assay [8] deals with Voltage-gated inwardly rectifying potassium channel KCNH2 (Homo sapiens) (UniProt Q12809). Kind of assay: Human Ether-a-go-go-Related Gene (hERG) channel small molecule antagonists: fluorescence cell-based qHTS assay (AID 1671200). Note: nearly all actives have a fitted effect of over 50% in size. Note: potency is the fitted concentration of half-maximal effect. A digest of the protocol:
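In this thallium-flux screen, overnight-cultured U2OS cells bearing the channel are dye-loaded in darkness for an hour, rested 10 min at room temperature, and then monitored kinetically at 480/540 nm for two minutes post-stimulus.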
On the technique in general: The hERG channel carries a current that helps repolarise heart muscle cells.

Assay [9] deals with Cytochrome P450 2C19 (Homo sapiens) (UniProt P33261). Kind of assay: Cytochrome P450 Family 2 Subfamily C Member 19 (CYP2C19) small molecule antagonists: luciferase reporter qHTS assay (AID 1671197). Note: nearly all actives have a fitted effect of over 65% in size. Note: potency is the fitted concentration of half-maximal effect. A digest of the protocol:
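Enzyme-substrate mix with proluciferin substrate (P450-Glo CYP2C19 system) preincubated with compounds 10 min at room temperature; NADPH regeneration solution added, 37C for 1 h; detection reagent stops reaction, luminescence read after 20 min. Ketoconazole positive control.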

Cytochrome P450 2C9 (Homo sapiens), sequence (P11712 whole entry, looked up): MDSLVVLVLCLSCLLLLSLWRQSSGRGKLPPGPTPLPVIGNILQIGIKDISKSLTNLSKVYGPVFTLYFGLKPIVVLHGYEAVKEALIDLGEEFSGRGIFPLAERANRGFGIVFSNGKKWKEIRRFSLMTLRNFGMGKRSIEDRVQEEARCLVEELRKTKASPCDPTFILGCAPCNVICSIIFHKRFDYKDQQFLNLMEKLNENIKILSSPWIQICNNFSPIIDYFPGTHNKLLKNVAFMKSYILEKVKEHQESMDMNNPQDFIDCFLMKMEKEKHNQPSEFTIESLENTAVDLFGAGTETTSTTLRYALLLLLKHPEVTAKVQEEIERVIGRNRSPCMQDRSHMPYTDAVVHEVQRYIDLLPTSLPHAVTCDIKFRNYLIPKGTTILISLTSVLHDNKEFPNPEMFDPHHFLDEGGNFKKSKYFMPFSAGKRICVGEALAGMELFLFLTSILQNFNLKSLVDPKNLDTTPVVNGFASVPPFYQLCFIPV
Cytochrome P450 2D6 (Homo sapiens), sequence (P10635 whole entry, looked up): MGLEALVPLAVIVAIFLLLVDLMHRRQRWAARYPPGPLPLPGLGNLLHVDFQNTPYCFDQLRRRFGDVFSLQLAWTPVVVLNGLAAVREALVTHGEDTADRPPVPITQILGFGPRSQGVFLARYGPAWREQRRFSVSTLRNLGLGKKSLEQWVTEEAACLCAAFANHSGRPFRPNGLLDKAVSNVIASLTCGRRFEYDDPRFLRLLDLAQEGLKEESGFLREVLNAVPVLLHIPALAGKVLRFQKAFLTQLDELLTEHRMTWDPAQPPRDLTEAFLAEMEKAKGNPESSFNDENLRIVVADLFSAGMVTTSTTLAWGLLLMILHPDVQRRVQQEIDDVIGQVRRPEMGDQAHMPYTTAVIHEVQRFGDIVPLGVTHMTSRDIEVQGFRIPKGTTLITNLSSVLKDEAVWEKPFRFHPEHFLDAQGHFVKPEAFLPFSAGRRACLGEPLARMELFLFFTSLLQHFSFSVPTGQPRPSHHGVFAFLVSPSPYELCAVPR
Acetylcholinesterase (Homo sapiens), sequence (P22303 whole entry, looked up): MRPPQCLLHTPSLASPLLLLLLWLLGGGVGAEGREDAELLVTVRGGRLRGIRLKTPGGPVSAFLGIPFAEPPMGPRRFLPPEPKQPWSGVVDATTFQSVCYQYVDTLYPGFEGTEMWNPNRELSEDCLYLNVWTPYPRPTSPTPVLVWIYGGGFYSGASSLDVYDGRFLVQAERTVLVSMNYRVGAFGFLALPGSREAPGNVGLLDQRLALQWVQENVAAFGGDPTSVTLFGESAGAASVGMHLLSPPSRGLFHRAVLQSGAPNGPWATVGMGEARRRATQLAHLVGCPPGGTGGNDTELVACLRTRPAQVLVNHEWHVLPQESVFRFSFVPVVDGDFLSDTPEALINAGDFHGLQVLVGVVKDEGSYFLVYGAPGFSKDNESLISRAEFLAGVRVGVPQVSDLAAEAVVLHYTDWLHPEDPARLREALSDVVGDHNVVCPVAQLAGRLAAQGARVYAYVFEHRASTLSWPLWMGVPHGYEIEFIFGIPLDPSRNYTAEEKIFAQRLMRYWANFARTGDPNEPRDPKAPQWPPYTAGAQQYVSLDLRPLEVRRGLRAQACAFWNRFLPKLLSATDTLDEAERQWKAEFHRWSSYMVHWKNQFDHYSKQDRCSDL
Cytochrome P450 1A2 (Homo sapiens), sequence (P05177 whole entry, looked up): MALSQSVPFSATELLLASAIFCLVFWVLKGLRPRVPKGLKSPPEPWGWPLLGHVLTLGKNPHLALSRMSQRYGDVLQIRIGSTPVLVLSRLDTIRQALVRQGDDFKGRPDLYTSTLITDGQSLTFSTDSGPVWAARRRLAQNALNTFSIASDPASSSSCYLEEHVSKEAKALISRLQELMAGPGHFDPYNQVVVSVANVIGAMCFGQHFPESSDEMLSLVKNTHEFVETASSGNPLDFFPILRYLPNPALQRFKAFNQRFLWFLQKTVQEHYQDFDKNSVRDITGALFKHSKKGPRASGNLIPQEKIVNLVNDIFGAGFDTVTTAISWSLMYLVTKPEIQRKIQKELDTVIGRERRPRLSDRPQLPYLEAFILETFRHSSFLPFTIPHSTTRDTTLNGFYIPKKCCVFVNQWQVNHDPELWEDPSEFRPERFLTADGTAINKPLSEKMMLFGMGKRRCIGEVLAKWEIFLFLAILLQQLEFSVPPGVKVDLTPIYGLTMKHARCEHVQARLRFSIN
Voltage-gated inwardly rectifying potassium channel KCNH2 (Homo sapiens), sequence (Q12809 whole entry, looked up): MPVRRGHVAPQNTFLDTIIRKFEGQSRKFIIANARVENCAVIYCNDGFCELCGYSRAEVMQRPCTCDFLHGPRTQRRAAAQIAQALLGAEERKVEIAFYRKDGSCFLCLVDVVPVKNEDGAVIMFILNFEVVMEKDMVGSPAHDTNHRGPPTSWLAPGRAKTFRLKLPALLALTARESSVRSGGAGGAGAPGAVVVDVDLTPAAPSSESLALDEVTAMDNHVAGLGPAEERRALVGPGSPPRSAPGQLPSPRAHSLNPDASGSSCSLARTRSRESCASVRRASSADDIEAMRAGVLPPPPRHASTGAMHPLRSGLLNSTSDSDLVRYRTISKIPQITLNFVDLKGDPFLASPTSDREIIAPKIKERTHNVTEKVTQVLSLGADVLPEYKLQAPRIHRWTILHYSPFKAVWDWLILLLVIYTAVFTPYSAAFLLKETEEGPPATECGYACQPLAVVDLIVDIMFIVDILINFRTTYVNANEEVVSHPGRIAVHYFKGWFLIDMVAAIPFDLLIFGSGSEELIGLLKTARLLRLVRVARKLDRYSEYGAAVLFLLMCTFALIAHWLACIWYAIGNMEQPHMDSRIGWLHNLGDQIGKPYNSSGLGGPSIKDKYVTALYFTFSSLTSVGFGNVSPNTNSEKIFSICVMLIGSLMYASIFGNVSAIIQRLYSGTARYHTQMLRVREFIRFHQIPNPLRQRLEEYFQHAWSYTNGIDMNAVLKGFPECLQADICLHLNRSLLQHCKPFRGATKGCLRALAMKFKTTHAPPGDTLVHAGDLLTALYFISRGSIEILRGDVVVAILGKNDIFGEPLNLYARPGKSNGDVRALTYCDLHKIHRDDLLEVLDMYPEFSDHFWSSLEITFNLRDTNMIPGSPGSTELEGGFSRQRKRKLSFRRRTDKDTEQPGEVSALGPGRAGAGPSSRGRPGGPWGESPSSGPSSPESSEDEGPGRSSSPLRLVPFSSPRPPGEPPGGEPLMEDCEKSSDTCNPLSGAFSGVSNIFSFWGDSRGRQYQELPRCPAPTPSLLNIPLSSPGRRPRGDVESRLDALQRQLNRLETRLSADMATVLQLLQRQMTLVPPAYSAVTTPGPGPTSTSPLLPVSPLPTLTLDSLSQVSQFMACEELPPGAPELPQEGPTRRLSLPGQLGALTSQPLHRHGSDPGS
Cytochrome P450 2C19 (Homo sapiens), sequence (P33261 whole entry, looked up): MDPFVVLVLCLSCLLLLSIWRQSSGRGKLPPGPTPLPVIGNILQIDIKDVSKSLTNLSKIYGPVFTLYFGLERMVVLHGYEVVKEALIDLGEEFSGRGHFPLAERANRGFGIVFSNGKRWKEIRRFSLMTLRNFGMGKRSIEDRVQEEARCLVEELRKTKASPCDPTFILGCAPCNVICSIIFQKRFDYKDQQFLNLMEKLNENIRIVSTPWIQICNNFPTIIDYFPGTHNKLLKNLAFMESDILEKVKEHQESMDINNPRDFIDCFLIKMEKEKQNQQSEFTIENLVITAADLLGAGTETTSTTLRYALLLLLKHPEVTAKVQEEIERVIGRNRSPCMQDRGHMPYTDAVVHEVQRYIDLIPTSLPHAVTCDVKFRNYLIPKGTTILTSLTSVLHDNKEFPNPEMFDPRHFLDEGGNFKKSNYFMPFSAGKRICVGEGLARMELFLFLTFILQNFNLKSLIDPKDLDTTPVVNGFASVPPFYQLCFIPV
Cytochrome P450 3A4 (Homo sapiens), sequence (P08684 whole entry, looked up): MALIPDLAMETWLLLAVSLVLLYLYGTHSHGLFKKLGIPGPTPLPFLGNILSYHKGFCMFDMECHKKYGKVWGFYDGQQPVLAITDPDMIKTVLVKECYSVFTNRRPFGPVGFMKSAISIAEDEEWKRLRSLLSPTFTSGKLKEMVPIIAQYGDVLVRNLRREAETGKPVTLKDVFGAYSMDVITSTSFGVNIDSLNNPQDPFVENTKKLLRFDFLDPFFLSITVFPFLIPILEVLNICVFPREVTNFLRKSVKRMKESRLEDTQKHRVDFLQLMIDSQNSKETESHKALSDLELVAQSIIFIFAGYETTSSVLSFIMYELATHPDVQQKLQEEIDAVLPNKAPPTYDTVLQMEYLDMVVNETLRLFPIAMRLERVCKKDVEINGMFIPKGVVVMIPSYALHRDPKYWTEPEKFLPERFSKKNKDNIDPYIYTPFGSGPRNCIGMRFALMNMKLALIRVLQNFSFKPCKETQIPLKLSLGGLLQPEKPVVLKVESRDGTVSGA

On to `Nc1cc2c3c(c1)C(c1ccccc1)=N[C@@H](NC(=O)c1cccnc1)C(=O)N3CC2`, for which the Potency result in [1], in assay [2], in assay [3], in [4] and in assay [6] was “inactive” each time. The Potency was 7.1 µM (active) in assay [5] and 11.2 µM (active) in assay [7].

With `COc1cc(OC)nc(NC(=O)NS(=O)(=O)c2ncccc2OCC(F)(F)F)n1`, the Potency result in [1], in assay [2], in assay [3], in assay [4], in [8] and in assay [7] was “inactive” throughout.

Regarding `O=[N+]([O-])c1cccc2cccnc12`, the Potency result in assay [1], in assay [2], in assay [3], in [4], in [5] and in assay [7] was “inactive” in each case. The Potency in [6] is 36.5 µM (active).

Take `C[C@]1(O)CC[C@H]2[C@@H]3CCC4=CC(=O)CC[C@]4(C)[C@@]3(F)[C@@H](O)C[C@@]21C`: the Potency result in assay [1], in assay [2], in [3], in assay [4] and in assay [7] was “inactive” each time. Moreover, the Potency in assay [9] is 71.4 µM (active).

As for `O=C1CN=C(c2ccccc2)c2cc([N+](=O)[O-])ccc2N1`, the Potency result in assay [1], in assay [2], in [3], in [9], in assay [6] and in assay [8] was “inactive” throughout. Moreover, in [7], the Potency result was “inactive”.

As to `CN1C[C@@H](NS(=O)(=O)N(C)C)C[C@@H]2c3cccc4c3c(cn4C)C[C@H]21`, the Potency result in [1], in assay [3], in assay [4], in assay [9], in assay [5] and in assay [6] was “inactive” each time. Besides, the Potency entry in assay [8] and in assay [7] was “inactive” each time.

Consider `CCC(Cl)[N+](=O)[O-]` (stereo not given), for which the Potency entry in [1], in assay [2], in [3], in [9], in assay [5] and in assay [8] was “inactive” in each case. Also, the Potency entry in assay [7] is “inactive”.

With `OC(c1ccc(F)cc1)(c1cncnc1)c1ccccc1Cl` (stereo not given), the Potency result in assay [1], in [2], in [3] and in [8] was “inactive” throughout. In addition, the Potency was 3.99 µM (active) in assay [9], 20 µM (active) in [5] and 0.356 µM (active) in assay [7].

Regarding `CCOc1nc(C(Cl)(Cl)Cl)ns1`, the Potency result in [1], in assay [3], in assay [4], in assay [9], in assay [8] and in assay [7] was “inactive” throughout.

With `N#CC(CCc1ccc(Cl)cc1)(Cn1cncn1)c1ccccc1` (stereo not given), the Potency entry in assay [1], in [2] and in assay [3] was “inactive” throughout. Further, the Potency in assay [9] is 0.2 µM (active); in assay [5] it was 2.24 µM (active); in assay [6] it was 31.7 µM (active); in [8], 21.9 µM (active); in [7], 0.0633 µM (active).

Take `CC1(C)COP(Oc2ccccc2)OC1`: the Potency entry in assay [1], in [2], in [3], in assay [9], in [5] and in [8] was “inactive” each time. Also, the Potency entry in assay [7] was “inactive”.

For `CCOC(=O)NC(=S)Nc1ccccc1NC(=S)NC(=O)OCC`, the Potency result in [1], in [2], in assay [3] and in [8] was “inactive” in each case. The Potency in [9] was 5.03 µM (active); in assay [6], 31.7 µM (active); in assay [7] it was 25.2 µM (active).

With `Nc1c(Br)cc([N+](=O)[O-])cc1[N+](=O)[O-]`, the Potency entry in assay [1], in [3], in assay [5], in [8] and in assay [7] was “inactive” in each case. Moreover, the Potency in assay [9] is 50.8 µM (active); in assay [6], 1.8 µM (active).

Turning to `CC(C)NCC(O)c1ccc(N)c(C#N)c1` (stereo not given), the Potency entry in assay [1], in [2], in [3] and in assay [8] was “inactive” throughout.

Regarding `CCCSP(=S)(OCC)Oc1ccc(Cl)cc1Cl` (stereo not given), the Potency result in assay [1], in [2], in assay [3] and in assay [8] was “inactive” throughout. Besides, the Potency in assay [9] is 2.24 µM (active); in assay [5], 2 µM (active); in assay [6], 11.2 µM (active); in [7], 2.83 µM (active).

As for `Clc1ccccc1N1CCNCC1`, the Potency result in assay [1], in [3], in assay [9], in [5], in [8] and in assay [7] was “inactive” each time. Besides, the Potency in assay [4] is 9.77 µM (active).

As to `COC(=O)c1c(C(F)F)nc(C(F)(F)F)c(C2=NCCS2)c1CC(C)C`, the Potency result in [1], in assay [2], in [3] and in assay [8] was “inactive” each time. Further, the Potency in [9] is 5.03 µM (active); in assay [5], 35.6 µM (active); in assay [6], 0.356 µM (active); in assay [7], 2 µM (active).

In the case of `C=C(C)CN(CC)c1c([N+](=O)[O-])cc(C(F)(F)F)cc1[N+](=O)[O-]`, the Potency result in assay [2], in assay [3], in assay [4] and in assay [7] was “inactive” in each case. Besides, the figures for the Potency in [9], in assay [5] and in assay [6] were 28.3 µM (active), 31.7 µM (active) and 31.7 µM (active), respectively.

Consider `CCOP(=O)(N=C1SCCS1)OCC`, for which the Potency result in assay [1], in [3], in assay [4], in assay [9], in assay [5] and in assay [6] was “inactive” in each case. In addition, the Potency result in assay [8] and in [7] was “inactive” throughout.

As to `CC(CCc1ccccc1)NC(C)C(O)c1ccc(O)cc1` (stereo not given), the Potency entry in [2], in assay [3], in assay [5] and in assay [7] was “inactive” in each case. Also, the Potency in assay [4] was 0.436 µM (active); in [9], 9.77 µM (active); in assay [6], 15.5 µM (active); in [8], 4.77 µM (active).

Regarding `CCOP(=S)(OCC)Oc1cc(-c2ccccc2)on1`, the Potency in assay [2] was 44.8 µM (active); in assay [3], 3.17 µM (active); in [4], 35.6 µM (active); in [9], 1.59 µM (active); in assay [5], 0.502 µM (active); in assay [6], 3.17 µM (active). In addition, the Potency in assay [7] is 1.26 µM (active). Besides, in assay [8], the Potency result was “inactive”.

On to `O=C(Nc1ccccc1)c1ccccc1I`, for which the Potency entry in assay [2], in assay [3] and in assay [8] was “inactive” throughout. Besides, the Potency in assay [4] is 35.6 µM (active); in assay [9] it was 22.4 µM (active); in assay [5], 39.9 µM (active); in [6] it was 20 µM (active); in [7] it was 15.9 µM (active).

In the case of `COCC(=O)N(c1c(C)cccc1C)N1CCOC1=O`, the Potency result in assay [2], in assay [3], in [4], in assay [5], in assay [6] and in [8] was “inactive” in each case. In assay [7], the Potency entry was “inactive”. In assay [9], the Potency is 79.6 µM (active).

On to `Fc1cc(Br)ccc1CBr`, for which the Potency result in assay [1], in assay [3], in assay [4], in [9], in assay [5] and in assay [7] was “inactive” in each case.
